Laboratory results taken from PubChem BioAssay AID686979 (National Center for Advancing Translational Sciences (NCATS), 2013).
Hit rate of the full screen: of about 420,000 compounds, about 50,000 (12%) were called active. A call without a number means that no potency is given here. Roughly 26% stayed inconclusive and do not appear here. This is one part of a sample in which actives are shown more often than they occur. The call rests on the fitted dose curve; in most records, active means well fitted inhibition curve with a large enough effect; inconclusive means small, poorly fitted or top-dose-only effect; inactive means flat fitted curve, though single readings scatter.
Potency means the concentration at half of the fitted maximal effect.

Experiment: qHTS for Inhibitors of human tyrosyl-DNA phosphodiesterase 1 (TDP1): qHTS in cells in presence of CPT; further: nearly all actives have a fitted effect of over 55% in size
Conditions: chicken DT40 Tdp1-/-;hTDP1 cells + 20 nM CPT, ATP luminescence, 48 h; series mostly up to 46.2 µM
In short: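 Chicken DT40 Tdp1-/- cells stably complemented with human TDP1 were seeded at 400 cells/well in medium containing 20 nM camptothecin, exposed to pin-transferred compounds, and grown at 37 °C for at least 48 hr. Viability was read as ATP luminescence.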
With `COc1ccccc1C(=O)NC(CCSC)C(=O)NNC(=O)c1csc(N2CCOCC2)n1` (stereo not given) the Potency was “inactive”.
In the case of `Cc1nn(C)cc1/C=C1\CCC/C(=C\c2cn(C)nc2C)C1=O`, the Potency is reported as 15.8 µM (active).
For `CC(=O)N1CCC2(CC1)CCN(c1ccncc1)CC2`, the Potency was “inactive”.
For `COc1ccc(OCCCC(=O)OC(C)C(=O)Nc2ccccc2[N+](=O)[O-])cc1` (stereo not given), the Potency was “inactive”.
With `O=C(Nc1ccc(N2CCOCC2)cc1)c1cccc(S(=O)(=O)N2CCOCC2)c1` the Potency was “inactive”.
In the case of `CCOC(CNC(=O)C1CCN(S(=O)(=O)c2ccc3nc4c(c(C(=O)O)c3c2)CC(C)CC4)CC1)OCC` (stereo not given), the Potency is reported as “inactive”.
With `NC(=O)c1nnsc1-c1ccc(-c2snnc2C(N)=O)cc1` the Potency was “inactive”.
For `Cc1cccc(C)c1NC(=O)N1CC(C)OC(C)C1` (stereo not given), the Potency was “inactive”.
For `COc1cccc(NC(=O)CN(C)C(=O)Cc2ccc(Cl)cc2Cl)c1`, the Potency was “inactive”.
In the case of `Cc1ccc2nc(Nc3ccccc3O)nc(-c3ccccc3)c2c1`, the Potency is reported as “inactive”.
In the case of `CC(=O)Nc1ccc(S(=O)(=O)N2CCC(NC(=O)c3ccccc3)CC2)cc1`, the Potency is reported as “inactive”.
With `COc1ccc(NC(=O)C2CCC(CNS(=O)(=O)c3csc(C(N)=O)c3)CC2)cc1OC` (stereo not given) the Potency was “inactive”.
In the case of `CC(=O)c1cccc(Nc2ccc3cc(S(=O)(=O)N4CCC(C)CC4)ccc3n2)c1`, the Potency is reported as 18.4 µM (active).
In the case of `C/C(=N\NC(=O)Cc1ccccc1[N+](=O)[O-])c1cccnc1`, the Potency is reported as “inactive”.
In the case of `CC[n+]1cc(C)ccc1/C=C/c1ccc(N(C)C)cc1`, the Potency is reported as 0.0291 µM (active).
For `Cc1ccc(C(=O)O/N=C(\N)c2ccccn2)cc1Cl`, the Potency was “inactive”.
With `Cn1c(SCC(=O)C(C)(C)C)nnc1-c1ccccn1` the Potency was “inactive”.
For `COC(=O)CC1Oc2ccccc2-n2cc(-c3ccccc3)nc21` (stereo not given), the Potency was 14.6 µM (active).
With `COc1ccc(C2c3ccc(O)cc3Oc3ncn(CCCO)c(=N)c32)cc1OC` (stereo not given) the Potency was “inactive”.
With `COCCN1C=C2C(=O)C(C)(OC(=O)C3CCCC3)C(=O)C=C2C=C1c1ccsc1` (stereo not given) the Potency was “inactive”.
For `Fc1ccc(NC(=S)N2CCc3[nH]c4ccccc4c3C2)cc1`, the Potency was “inactive”.
In the case of `CN(CC(=O)NCc1ccc2c(c1)OCO2)CC(=O)Nc1ccc(F)c(F)c1F`, the Potency is reported as “inactive”.
In the case of `CC(C)CCNC(=O)CC1C(=O)N(Cc2ccccc2)C(C)c2nc3ccccc3n21` (stereo not given), the Potency is reported as “inactive”.
With `Clc1ccc(-c2csc(-c3ccncc3)n2)cc1` the Potency was “inactive”.
For `COc1ccc(CN2CC(C(=O)NC3CCCCC3)CC2=O)cc1` (stereo not given), the Potency was “inactive”.
In the case of `COc1cc(-c2noc(C3CCCN(S(=O)(=O)c4cccc(Cl)c4)C3)n2)cc(OC)c1OC` (stereo not given), the Potency is reported as 12.6 µM (active).
With `CC(C)c1nnc(NC(=O)COC(=O)/C=C/c2ccc([N+](=O)[O-])cc2)s1` the Potency was “inactive”.
In the case of `COc1ccc(-c2nc(CS(=O)CC(=O)NCc3ccccc3)c(C)o2)cc1OC` (stereo not given), the Potency is reported as “inactive”.
With `CCCc1nc(N)nc2c1C(=O)CC(C)(C)C2` the Potency was “inactive”.
For `O=C(CO/N=C/c1ccccc1OC(F)F)NC1CCCC1`, the Potency was “inactive”.
With `CCc1ccc(NC(=O)Cn2nnc(C(=O)NCc3ccc(OC)cc3)c2N)cc1` the Potency was “inactive”.
With `CN(CCN1CCOCC1)Cc1nc(-c2ccc3c(c2)OCO3)no1` the Potency was “inactive”.
For `COc1ccccc1OCc1ccc(C(=O)NC(C)c2ccccc2)o1` (stereo not given), the Potency was “inactive”.
For `C/C=C/C=C/C(=O)O`, the Potency was “inactive”.
For `NC(=O)C1CC(=O)N(c2ccc(OCC(=O)NCc3ccccc3)cc2)C1` (stereo not given), the Potency was “inactive”.
In the case of `COc1cc(NC(=O)CCn2nc(C)cc2C)cc(OC)c1OC`, the Potency is reported as “inactive”.
With `Cn1cnnc1SCC(=O)Nc1ccc(N2CCOCC2)cc1` the Potency was “inactive”.
For `O=C(N/N=C/c1ccccn1)c1ccc(S(=O)(=O)N2CCCCCC2)cc1`, the Potency was “inactive”.
In the case of `O=C(Nc1ccc(Cl)cc1)c1cnn2c1NC(=C1CC1)C=C2C(F)F`, the Potency is reported as “inactive”.
With `Cc1cccc(CCNC(=O)Cn2ncc3c([nH]c4ccc(C)cc43)c2=O)c1` the Potency was “inactive”.
In the case of `Cc1c(NC(=O)Nc2ccc(F)c(Cl)c2)c(=O)n(-c2ccccc2)n1C`, the Potency is reported as “inactive”.
For `Cn1c(=O)c2sccc2n(Cc2ccc(Br)cc2)c1=O`, the Potency was “inactive”.
With `CCC1OC(c2ccc([N+](=O)[O-])cc2)=Nc2ccccc21` (stereo not given) the Potency was “inactive”.
For `COc1ccc(CCNC(=O)CSc2nc3[nH]ncc3c(=O)n2-c2cccc(C(F)(F)F)c2)cc1OC`, the Potency was “inactive”.
For `CN1CCN(NC(=O)c2ccc(S(=O)(=O)N3CCCCCC3)cc2)CC1`, the Potency was “inactive”.
With `Cc1cc(C)c(S(=O)(=O)Nc2c(C)n(C)n(-c3ccccc3)c2=O)cc1[N+](=O)[O-]` the Potency was “inactive”.
In the case of `O=C(c1ccccc1F)N1CCN(S(=O)(=O)c2ccc(Br)cc2)CC1`, the Potency is reported as “inactive”.
For `Cc1cccc(NC(=O)C2CCN(S(=O)(=O)c3c(C)noc3/C=C/c3ccco3)CC2)c1`, the Potency was 16.4 µM (active).
For `COC(=O)CCCC1=CC2=CC(=O)C(C)(OC(=O)c3cccs3)C(=O)C2=CN1c1cccc(C#N)c1` (stereo not given), the Potency was “inactive”.
In the case of `CNC(=S)N/N=C/c1ccc(N2CCOCC2)s1`, the Potency is reported as 4.61 µM (active).
In the case of `CCN1CCCC1CNC(=O)c1ccc2c(c1)NC(=O)/C(=C\c1ccccc1F)S2` (stereo not given), the Potency is reported as 18.4 µM (active).
For `O=C1N/C(=C/c2cccs2)C(=O)N1Cc1ccc(F)cc1`, the Potency was “inactive”.
In the case of `CCCCN1C(N)=NC[C@@H]1CC1CCCCC1`, the Potency is reported as 23.1 µM (active).
In the case of `COc1c(O)ccc2c1CN1CCc3cc4c(cc3C1C2)OCO4` (stereo not given), the Potency is reported as 14.6 µM (active).
With `Cc1sc2nc(-c3ccccc3F)oc(=O)c2c1C` the Potency was “inactive”.
With `Cc1ccccc1C(=O)Nc1ccc(N2CCCCCC2)cc1` the Potency was 14.6 µM (active).
In the case of `CCCCCn1c(SCCC(C)C)nc2c1c(=O)[nH]c(=O)n2C`, the Potency is reported as “inactive”.
With `O=C(Oc1ccc(Br)cc1)c1cccnc1` the Potency was “inactive”.
In the case of `CCCc1nn2c(=O)cc(COC(=O)c3ccc(NC(=O)C(C)Oc4ccccc4)cc3)nc2s1` (stereo not given), the Potency is reported as “inactive”.
With `O=C(c1ccccc1)c1ccc(OCC(O)CN2CCCC2)cc1` (stereo not given) the Potency was “inactive”.
For `COC(=O)Cn1nc(-c2ccccc2)c2cc(Cl)ccc21`, the Potency was “inactive”.
With `CCn1nnnc1SCC(=O)Nc1ccc(N(C)C)cc1` the Potency was “inactive”.
For `CCOc1ccc(NC(=O)CCC(=O)N2CC(C)Oc3ccc(C)cc32)cc1` (stereo not given), the Potency was 25.9 µM (active).
In the case of `CCCCCCCCCCOC(=O)C[N+](C)(C)CC1CCCCC1O` (stereo not given), the Potency is reported as “inactive”.
For `CCc1nn(CCCC(=O)NCc2ccccc2OC)c(=O)c2cc3occc3n12`, the Potency was “inactive”.
With `Cc1ccc2c(O)c(Cc3ccccc3)c(=O)[nH]c2n1` the Potency was “inactive”.
With `O=C(/C=C/c1ccccc1)Oc1coc(CSc2ncccn2)cc1=O` the Potency was “inactive”.
With `CC1(C(=O)NS(=O)(=O)c2ccc(C#N)cc2)CCN1C(=O)CC1CCCC1` (stereo not given) the Potency was “inactive”.
In the case of `COc1cccc(N2CC(C(=O)Nc3c(C)cccc3C)CC2=O)c1` (stereo not given), the Potency is reported as “inactive”.
For `O=C(NCC(=O)N1CCCCCCC1)c1ccccc1Cl`, the Potency was “inactive”.
For `Cn1c(=O)c2c(SCC(=O)NCC3CCCO3)nc(CC(C)(C)C)nc2n(C)c1=O` (stereo not given), the Potency was “inactive”.
With `O=P(O)(O)OC[C@H](O)CO` the Potency was “inactive”.
In the case of `CC1Oc2ccccc2N(Cc2cccnc2)C1=O` (stereo not given), the Potency is reported as “inactive”.
For `Cc1nc(Nc2ccccc2C)c2cnn(C)c2n1`, the Potency was “inactive”.
With `COc1cccc(CNC(=O)CCC(=O)N2CC3CCCN3c3ccccc32)c1` (stereo not given) the Potency was 14.6 µM (active).
With `CN(C)C(CNC(=O)Cc1ccc([N+](=O)[O-])cc1)c1ccccc1` (stereo not given) the Potency was “inactive”.
For `COc1cc(NC(=O)Cn2c(=O)n(Cc3ccco3)c(=O)c3oc4ccccc4c32)cc(OC)c1`, the Potency was “inactive”.
In the case of `CO[C@H]1[C@H](NC(=O)C(C)C)c2ccccc2C12CCN(Cc1cnc(N(C)C)s1)CC2`, the activity change, negative = growth inhibition is reported as 1.26% [at 9.04 µM] (inactive).
In the case of `CCN(CC(=O)Nc1c(F)cccc1F)C(=O)c1ccc(-c2ccc(C(C)=O)cc2)o1`, the Potency is reported as “inactive”.
In the case of `Cc1cccc(NC(=O)/C(=C\c2ccco2)NC(=O)c2ccccc2)c1`, the Potency is reported as “inactive”.
With `O=C1/C(=C\c2cccnc2)CN(Cc2ccccc2)C/C1=C\c1cccnc1` the Potency was 5.17 µM (active).
With `Cc1ccc(NC(=O)C(C)Sc2nnc(C3CC3)n2C2CC2)cc1S(=O)(=O)N1CCOCC1` (stereo not given) the Potency was “inactive”.
With `COc1ccccc1-c1noc(CSc2nc(C)cc(=O)[nH]2)n1` the Potency was “inactive”.
In the case of `O=C1CC[C@@H](C(=O)N2CSC[C@@H]2C(=O)Nc2ccc(C(F)(F)F)cc2)N1`, the Potency is reported as “inactive”.
With `CC1CCCN(CC(=O)Nc2cc(Cl)ccc2Oc2ccccc2)C1` (stereo not given) the Potency was 25.9 µM (active).
With `Cc1ccc(CN(CC(=O)NC2CCCCC2)C(=O)c2csnn2)cc1` the Potency was “inactive”.
For `Cc1ccc(Cc2c(C)nc3nc(SCC(=O)NCCN4CCOCC4)nn3c2C)cc1`, the Potency was “inactive”.
In the case of `CN(C)c1ccc(CNC23CN4CN(CN(C4)C2)C3)cc1`, the Potency is reported as 8.2 µM (active).
In the case of `O=C(OCCOc1ccccc1F)c1cc(S(=O)(=O)N2CCOCC2)ccc1F`, the Potency is reported as “inactive”.
For `CCC(=O)N1CCc2cc(Br)cc(S(=O)(=O)CCC(=O)NCc3ccccc3OC)c21`, the Potency was “inactive”.
With `COC1C(CO)OC(n2cnc3c(=S)nc(N)[nH]c32)C1O` (stereo not given) the Potency was 16.4 µM (active).
For `Cc1coc2c1c(C)cc1oc(=O)c(CC(=O)NCC(=O)N[C@H](C(=O)O)C(C)C)c(C)c12`, the Potency was “inactive”.
For `O=C(CN1CCN(c2cccc(Cl)c2)CC1)Nc1ccc(S(=O)(=O)N2CCOCC2)cc1`, the Potency was 20.6 µM (active).
With `Cc1ccccc1OCCOc1ccc([N+](=O)[O-])cc1/C=N/n1cnnc1` the Potency was 1.16 µM (active).
For `Cc1cc(C)cc(NC(=O)CSc2oc(-c3ccccc3)nc2S(=O)(=O)c2ccc(Cl)cc2)c1`, the Potency was 5.17 µM (active).
In the case of `N#Cc1ccc(CSc2ncccn2)cc1`, the Potency is reported as “inactive”.
For `CCOCCCNC(=O)C(NC(=O)Cc1c[nH]c2ccccc12)c1ccc(OC)cc1` (stereo not given), the Potency was “inactive”.
In the case of `CNC(=O)Nc1cc(C(C)(C)C)no1`, the Potency is reported as 16.4 µM (active).
With `COC(=O)c1ccc(Nc2ncnc3sccc23)cc1` the Potency was “inactive”.
For `O=C(Nc1c2c(nn1-c1cccc(Cl)c1)CS(=O)(=O)C2)c1cccs1`, the Potency was “inactive”.
In the case of `O=C(O)C1=CCCN(CCON=C(c2ccccc2)c2ccccc2)C1`, the Potency is reported as “inactive”.
In the case of `CC(C)c1ccc(NC(=O)C2CCN(c3nc(-c4ccc(C(C)C)cc4)no3)CC2)cc1`, the Potency is reported as 13 µM (active).
In the case of `Cc1ccc2nc(COc3ccc(NC(=O)COc4ccccc4F)cc3)cc(=O)n2c1`, the Potency is reported as “inactive”.
In the case of `CC(=O)Nc1c2c(nn1-c1cccc(C)c1)CSC2`, the Potency is reported as “inactive”.
In the case of `CS(=O)(=O)N1CCN(C(=O)CSc2ccccc2)CC1`, the Potency is reported as “inactive”.
In the case of `O=C(Cc1ccccc1)NNC1CC(=O)N(c2ccc(Br)cc2)C1=O` (stereo not given), the Potency is reported as “inactive”.
With `CC(=O)Nc1ccc(SCC(=O)NC(=O)c2ccc(Cl)cc2)cc1` the Potency was “inactive”.
With `COc1ccc(N2CCN(c3ccc([N+](=O)[O-])cc3Cl)CC2)cc1` the Potency was “inactive”.
With `COCCOC1CCN(C(=O)c2ccc(OC)c(OC3CCN(C(C)C)CC3)c2)CC1` the Potency was “inactive”.
With `CCOC(=O)N1CCC(NC(=O)CCc2ccccc2)CC1` the Potency was “inactive”.
